mHTT-CaM PPI inh: disrupts binding of mutant huntingtin to calmodulin | P42858 | AlphaScreen His-mHTT/GST-CaM binding, luminescence | inhibition, % at 15 µM | 3.6% of 190,000 active | AID 1671202
Target sequence (P42858 whole entry, looked up, change not shown): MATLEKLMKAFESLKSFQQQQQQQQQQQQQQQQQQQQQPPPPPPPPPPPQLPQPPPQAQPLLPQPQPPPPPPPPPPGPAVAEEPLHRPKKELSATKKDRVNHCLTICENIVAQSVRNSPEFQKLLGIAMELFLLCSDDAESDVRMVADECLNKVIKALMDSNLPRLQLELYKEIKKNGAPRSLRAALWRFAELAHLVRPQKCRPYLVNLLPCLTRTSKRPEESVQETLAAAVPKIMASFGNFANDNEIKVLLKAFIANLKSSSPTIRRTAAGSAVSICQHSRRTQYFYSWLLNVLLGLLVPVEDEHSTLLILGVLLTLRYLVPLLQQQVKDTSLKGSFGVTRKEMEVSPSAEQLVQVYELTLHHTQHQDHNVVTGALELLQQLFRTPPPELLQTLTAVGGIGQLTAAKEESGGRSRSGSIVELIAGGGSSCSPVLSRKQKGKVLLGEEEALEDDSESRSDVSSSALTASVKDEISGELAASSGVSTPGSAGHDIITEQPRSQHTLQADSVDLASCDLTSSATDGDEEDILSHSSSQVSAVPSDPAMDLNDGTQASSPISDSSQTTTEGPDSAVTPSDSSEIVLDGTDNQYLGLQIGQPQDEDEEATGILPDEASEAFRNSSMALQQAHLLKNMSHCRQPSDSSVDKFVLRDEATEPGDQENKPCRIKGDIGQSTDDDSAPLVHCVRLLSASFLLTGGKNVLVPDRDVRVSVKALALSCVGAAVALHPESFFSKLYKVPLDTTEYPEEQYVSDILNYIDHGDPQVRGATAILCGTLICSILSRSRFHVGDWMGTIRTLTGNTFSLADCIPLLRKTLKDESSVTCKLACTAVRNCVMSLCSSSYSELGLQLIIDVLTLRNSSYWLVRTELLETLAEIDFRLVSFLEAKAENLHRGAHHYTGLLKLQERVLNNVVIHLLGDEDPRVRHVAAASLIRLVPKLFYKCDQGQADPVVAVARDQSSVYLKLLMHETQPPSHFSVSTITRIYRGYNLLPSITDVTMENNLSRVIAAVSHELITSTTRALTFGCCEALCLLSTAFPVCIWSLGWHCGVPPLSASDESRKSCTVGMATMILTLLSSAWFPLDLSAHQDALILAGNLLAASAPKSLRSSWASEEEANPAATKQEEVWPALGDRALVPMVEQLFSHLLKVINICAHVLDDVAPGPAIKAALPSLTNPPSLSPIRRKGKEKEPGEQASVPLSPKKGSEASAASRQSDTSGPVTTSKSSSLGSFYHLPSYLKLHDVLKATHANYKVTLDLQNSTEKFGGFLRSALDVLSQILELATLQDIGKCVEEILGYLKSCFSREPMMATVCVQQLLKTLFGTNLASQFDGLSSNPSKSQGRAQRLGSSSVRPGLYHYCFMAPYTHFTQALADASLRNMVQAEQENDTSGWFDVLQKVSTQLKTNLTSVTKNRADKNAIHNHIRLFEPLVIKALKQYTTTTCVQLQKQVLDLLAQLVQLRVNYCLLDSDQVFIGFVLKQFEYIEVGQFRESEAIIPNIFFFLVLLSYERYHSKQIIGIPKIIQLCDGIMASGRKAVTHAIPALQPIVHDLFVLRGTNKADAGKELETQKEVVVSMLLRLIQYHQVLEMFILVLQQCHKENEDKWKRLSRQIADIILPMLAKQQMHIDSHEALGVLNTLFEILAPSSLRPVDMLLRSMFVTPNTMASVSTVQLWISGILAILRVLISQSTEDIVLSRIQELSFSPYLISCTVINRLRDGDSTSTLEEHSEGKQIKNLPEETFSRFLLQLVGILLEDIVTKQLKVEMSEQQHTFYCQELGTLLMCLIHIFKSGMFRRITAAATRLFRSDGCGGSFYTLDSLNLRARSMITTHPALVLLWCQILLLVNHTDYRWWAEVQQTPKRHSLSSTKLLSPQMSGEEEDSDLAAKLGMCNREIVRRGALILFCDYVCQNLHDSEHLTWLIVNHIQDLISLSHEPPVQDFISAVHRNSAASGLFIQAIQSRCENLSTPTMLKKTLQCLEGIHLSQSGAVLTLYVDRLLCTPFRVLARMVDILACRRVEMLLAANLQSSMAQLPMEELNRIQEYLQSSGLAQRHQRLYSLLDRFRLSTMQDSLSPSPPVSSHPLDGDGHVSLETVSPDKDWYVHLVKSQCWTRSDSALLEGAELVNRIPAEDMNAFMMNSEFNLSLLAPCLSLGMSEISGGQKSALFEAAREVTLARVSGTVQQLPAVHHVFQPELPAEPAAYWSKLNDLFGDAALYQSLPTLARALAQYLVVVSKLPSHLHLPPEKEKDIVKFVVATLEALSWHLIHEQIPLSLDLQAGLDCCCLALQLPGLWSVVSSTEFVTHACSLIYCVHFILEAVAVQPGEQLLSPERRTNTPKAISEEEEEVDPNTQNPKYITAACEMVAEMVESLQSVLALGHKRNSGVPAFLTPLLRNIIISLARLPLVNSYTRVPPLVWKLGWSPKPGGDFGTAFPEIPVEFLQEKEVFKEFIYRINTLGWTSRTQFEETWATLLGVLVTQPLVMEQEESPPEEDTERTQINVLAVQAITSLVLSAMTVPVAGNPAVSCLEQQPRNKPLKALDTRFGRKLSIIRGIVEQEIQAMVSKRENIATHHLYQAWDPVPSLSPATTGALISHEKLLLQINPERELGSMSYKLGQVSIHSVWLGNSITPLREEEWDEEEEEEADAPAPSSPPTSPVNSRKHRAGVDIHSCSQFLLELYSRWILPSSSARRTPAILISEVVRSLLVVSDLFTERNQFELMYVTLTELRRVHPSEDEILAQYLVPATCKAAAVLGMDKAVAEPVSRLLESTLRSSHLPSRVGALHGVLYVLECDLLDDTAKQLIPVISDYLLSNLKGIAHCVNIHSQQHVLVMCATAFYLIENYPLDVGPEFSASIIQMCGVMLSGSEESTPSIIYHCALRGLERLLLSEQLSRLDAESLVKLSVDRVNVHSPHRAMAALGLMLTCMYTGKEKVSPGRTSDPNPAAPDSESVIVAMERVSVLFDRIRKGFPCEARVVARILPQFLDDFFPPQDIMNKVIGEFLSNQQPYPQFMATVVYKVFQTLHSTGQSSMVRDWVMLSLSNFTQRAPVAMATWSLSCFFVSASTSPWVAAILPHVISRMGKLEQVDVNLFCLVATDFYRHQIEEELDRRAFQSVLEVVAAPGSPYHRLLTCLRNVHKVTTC
Pf apPOL inh: Pf-apPOL DNA polymerase inhibition; Recombinant Pf-apPOL, molecular beacon fluorescence, 1.5 h; inhibition, % at 10 µM; 0.25% of 210,000 active; AID 1794808
Numbers stand for hits; 0 = inactive; - = not tested or not shown. The sample as a whole holds a higher share of hits than the screen did. Rule as the data show it: active = inhibition above about 50%; inactive = the rest.

SMILES | mHTT-CaM PPI inh | Pf apPOL inh
CCN(c1ccc(C)c(C)c1)S(=O)(=O)c1ccc2c(c1)CC(C)N2C(C)=O (centres undefined) | 70 | 0
O=C(NCc1ccco1)c1cc2cc(Br)cc(Br)c2oc1=O | 0 | 0
CCCc1cc(C2CCCN2C(=O)NCC2CCC(C(=O)OCC)CC2)no1 (centres undefined) | 0 | 0
COc1ccc(Nc2cc(-n3cccn3)ncn2)cc1 | 0 | 0
COc1cccc(/C=C2/N=C(c3ccc(C)cc3)OC2=O)c1OC | 0 | 0
COCCCNC(=O)c1ccc(Cl)c(NC(=O)Nc2ccc(Cl)c(Cl)c2)c1 | 52 | 0
COc1ccccc1NCc1ccc([N+](=O)[O-])s1 | 0 | 0
O=C(CC(c1ccccc1)c1ccccc1)NCC(O)C1CCCCC1 (centres undefined) | 0 | 0
CC1CN(C(=O)c2nn(C)c3ccccc23)CC1c1nc(-c2cccnc2)no1 (centres undefined) | 0 | 0
Cc1ccccc1C(=O)c1cn[nH]c1-c1ccccc1O | 0 | 0
Cc1ccccc1N(CC(=O)NCc1ccco1)S(C)(=O)=O | 0 | 65
O=C(NCc1ccccc1)c1cc(N2C(=O)C=CC2=O)ccc1Cl | 0 | 0
C[C@@]12CCC=C[C@H]1[C@H](c1cccc(Br)c1)N(Cc1ccccc1)C2=O | 0 | 0
Cc1cccnc1NC(=O)c1c(O)c2cccc3c2n(c1=O)CC3 | 80 | 0
COc1cccc2c1OC(C)(C)N1N=C(c3ccco3)CC21 (centres undefined) | 55.0 | 0
CC1(C)C2CCC1(C)C(OCC(O)CN1CCN(c3ccccc3)CC1)C2 (centres undefined) | 52 | 0
COc1ccccc1CNc1ccc2cn[nH]c2c1 | 0 | 0
CCOc1cccc2cc(C(N)=O)c(=Nc3ccc(OC)cc3)oc12 | 0 | 0
O=C(NCc1ccccn1)C(=O)Nc1cccc(C(F)(F)F)c1 | 0 | 0
O=[N+]([O-])C1=C(Nc2ccc(Cl)c(Cl)c2)CS(=O)(=O)C1 | 75 | 0
CCOC(=O)Oc1ccc2c(=O)c(-c3ccc(OC)cc3)c(C)oc2c1 | 0 | 0
O=C(Nc1ccccc1F)c1cnc(-c2ccc(F)cc2)nc1-c1ccncc1 | 0 | 86.0
CSc1ccc(C2Oc3nc(SC)nnc3-c3ccccc3N2C(C)=O)cc1 (centres undefined) | 0 | 0
OC(CNCCc1ccccc1)Cn1c2ccc(Br)cc2c2cc(Br)ccc21 (centres undefined) | 100 | -
O=C(NCc1cccs1)c1cc(Br)ccc1Cl | 0 | 0
SMILES | mHTT-CaM PPI inh | Pf apPOL inh
COc1ccc2[nH]cc(CCN3CC(C(=O)Nc4ccc5c(c4)CCC5)CC3=O)c2c1 (centres undefined) | 61 | 0
CC(C)CC(C(=O)Nc1nc2ccccc2s1)N1C(=O)c2ccccc2C1=O (centres undefined) | 99 | 0
Cc1ccc(NC(=O)Nc2nccn(-c3ccc(Br)cc3)c2=O)cc1C | 0 | 0
Oc1ccccc1C1OC2CCCCC2C2=CCCCC21 (centres undefined) | 0 | 0
Cc1cccc[n+]1C1C(c2ccc([N+](=O)[O-])cc2)C(C#N)=C(C(C#N)C#N)NC1(O)C1CC1 (centres undefined) | 0 | 0
COc1ccccc1-c1cc(C(=O)N2CCCC2c2cc(C(C)C)on2)no1 (centres undefined) | 0 | 0
CCOc1ccc(NC(=O)c2ccc(C)c(Br)c2)cc1 | 0 | 0
Cc1nnc(SCC(=O)Nc2ccc(Br)cn2)s1 | 0 | 0
CC(C)C(C(=O)O)N1C(=O)C(=Cc2ccco2)SC1=S (centres undefined) | 0 | 0
Cc1ccc(CN2CCNCC2CCO)o1 (centres undefined) | 0 | -
Cc1nnc2c(NC(=O)c3ccccn3)cccn12 | 0 | 0
COc1cccc2cc(C(=O)Nc3cccc(C(F)(F)F)c3)c(=O)oc12 | 0 | 0
CCSc1ccsc1C1C(C#N)=C(N)N(c2cccc([N+](=O)[O-])c2)C2=C1C(=O)CCC2 (centres undefined) | 0 | 0
CCc1ccc(C(=O)Nc2nnc3ccccn23)cc1 | 58.3 | 0
O=[N+]([O-])c1cc(Cl)c2cccnc2c1O | 100 | 0
COc1ccc(CC(=O)N2CCC(c3noc(-c4ccccc4OC)n3)CC2)cc1Cl | 0 | 0
COc1ccccc1-c1nnc(SCC(=O)NC2CCCCC2)n1-n1cccc1 | 0 | 0
CC1(C)C(C=C(Cl)Cl)C1C(=O)Nc1ccccc1C(=O)O (centres undefined) | 0 | 0
OCCCn1c(-c2ccc(Br)cc2)csc1=Nc1ccccc1 | 59 | 0
CC(C)(C)c1ccc(OCC(=O)Nc2ccc3oc(-c4ccncc4)nc3c2)cc1 | 0 | 68
O=C(c1ccccc1)N1CCC(n2nc(-c3ccsc3)ccc2=O)CC1 | 99 | 0
O=C1OC(c2ccc(Cl)c(Cl)c2)=N/C1=C\c1ccc(F)cc1 | 0 | 0
CC(C)(C)c1ccc(C2C3=C(CCCC3=O)NC3=C2C(=O)c2ccccc23)cc1 (centres undefined) | 63 | 0
O=C1CCCC(O)=C1C(C#Cc1ccccc1)C1=C(O)CCCC1=O | 87 | 0
COc1ccc(CNc2ccccc2SC)cc1OC | 0 | 0
SMILES | mHTT-CaM PPI inh | Pf apPOL inh
CCN(CC)CCn1c(-c2ccccc2)csc1=Nc1ccccc1 | 0 | 0
CC1(C)C2C[C@H]1CC=C2CCO | 0 | -
Cc1ccn2cc(C(=O)NCc3cccc(F)c3)nc2c1 | 0 | 0
O=C1OC(c2ccccc2Br)=N/C1=C\C=C\c1ccccc1 | 0 | 0
Oc1ccccc1C(Nc1nccs1)c1ccc2cccnc2c1O (centres undefined) | 100 | 0
Cn1ncc(N2CCCC(C(=O)NCc3cccc(Cl)c3)C2)cc1=O (centres undefined) | 0 | 0
COc1ccc(C2=NC3(CCCCC3)N(CC(=O)Nc3cccc(Cl)c3)C2=O)cc1 | 0 | 0
O=C1NC(=O)/C(=C/c2cc(Br)cc(Cl)c2O)S1 | 60 | 0
Cc1cccc(NC(=O)C2CCN(c3ncc(-c4ccccc4)cn3)CC2)c1 | 0 | 0
O=C(c1csc(CN2CCN(c3cccc(Cl)c3)CC2)n1)N1CCOCC1 | 0 | 0
CCS(=O)(=O)c1ccccc1C(=O)Nc1ccc(C)cc1C(=O)c1ccccc1 | 0 | 0
COc1cc2c(cc1OC)C(C(=O)Nc1ccccc1F)C(c1cccs1)N(C)C2=O (centres undefined) | 0 | 0
Cc1ccc2[nH]c3c(c2c1)CC(NC(=O)CC1C=CCC1)CC3 (centres undefined) | 97 | 0
O=C(NCc1csc(C2CCCN(C(=O)c3cc(F)ccc3F)C2)n1)C1CCC1 (centres undefined) | 0 | 0
O=C(CNCCN1CCOCC1)Nc1sc2c(c1C(=O)Nc1ccccc1)CCC2 | 88.9 | 0
CC(C)CNC(=O)c1cn2c(n1)CCC(c1ccccc1)C2 (centres undefined) | 0 | 0

Source: PubChem (University of Kansas High Throughput Screening Laboratory)
